ATXN2 expr inh: inhibitors of ATXN2 expression; HEK-293 ATXN2-luciferase reporter, luminescence, 24 h; Potency, µM (top dose mostly 57 µM), inactives show top-dose activity change, negative = inhibition, usual class: inhibitors; actives 0.72% (n = 360,000); AID 1745845; also: % is scaled to controls: 0 for no effect and ±100 for the full control effect; nearly all actives have a fitted effect of over 55% in size
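ATXN2-luciferase reporter cells (luciferase flanked by upstream and downstream ATXN2 gene portions) were treated 24 h at 37 °C with compounds at up to 57 uM. SteadyGlo luminescence gave expression; GF-AFC fluorescence gave viability.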
A549 tox: counter-screen for Nrf2 inhibitors: cytotoxicity in A549 cells; A549 ARE-Fluc cells, CellTiter-Fluor viability, 18-24 h; Potency, µM (doses to about 46 µM), for inactives: at the top dose activity change, negative = cytotoxicity, hits mostly inhibitors; actives 0.16% (n = 390,000); also: % is scaled to controls: 0 for no effect and ±100 for the full control effect
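A549 ARE-Fluc cells in 5% FBS OPTI-MEM, 5000 cells/well, rested 2 h then exposed to compounds in concentration-response for 18-24 h at 37 °C. Viability by CellTiter-Fluor fluorescence (Ex 405/Em 525) after 30 min; luciferase luminescence (BugLite, 15 min, RT) read afterwards.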
ATXN viability: reduces viability in counter-screen for ATXN expression inhibitors; actives 0.49% (n = 400,000); S2 cells (HEK-293 line with an ATXN2-luciferase reporter) viability, CellTiter-Fluor protease fluorescence, 24 h; Potency, µM (titrated, usually from 56.7 µM), hits mostly cytotoxic; AID 651635; also: nearly all actives have a fitted effect of over 40% in size
Nrf2 inh: blocks Nrf2 signaling; A549 ARE-Fluc reporter, luciferase luminescence, 18-24 h; Potency, µM (doses to about 46 µM), inactives show at the top dose activity change, negative = inhibition, actives largely listed as inhibitors; actives 2.1% (n = 360,000); AID 504444; also: % is scaled to controls: 0 for no effect and ±100 for the full control effect; nearly all actives have a fitted effect of over 60% in size
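Two sequential reads on A549 ARE_Fluc cells exposed to compound for 18-24 h: a CellTiter-Fluor fluorescence read for viability, then a luciferase luminescence read for Nrf2/ARE activity.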
Nrf2 ARE act: activates Nrf2 signaling; AID 624171; AREc32 ARE-luciferase reporter (MCF7-derived line), luminescence, 24 h; actives 0.31% (n = 410,000); Potency, µM (doses to about 46.1 µM), for inactives: top-dose activation, most hits filed as activators; also: % of control where 0% means no effect; nearly all actives have a fitted effect of over 65% in size
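AREc32 cells carrying an ARE-driven firefly luciferase, 1000 cells/well in OPTI-MEM with 5% FBS, dosed after overnight attachment and incubated 24 hr at 37 deg C. Steady-Glo luminescence read after 30 min at RT.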
The depositor's hits bear a star; i = inactive; ? = inconclusive; / = no result given; ! = repeats disagree. Only some compounds are listed: those with a hit (about 2.9% of all), similar ones and a draw of the others. Calls follow the shape of the dose curve; as a rule, active = well fitted curve in the direction sought with a large enough effect; inconclusive = small, poorly fitted or top-dose-only effect, or another doubt; inactive = no such curve, though single readings can be large; an effect the other way counts as inactive or inconclusive. Potency is read from the fitted curve at half-maximal effect.

SMILES | ATXN2 expr inh | A549 tox | ATXN viability | Nrf2 inh | Nrf2 ARE act
CC1CCN(c2ccc(S(=O)(=O)NC3=NCCCCC3)cc2[N+](=O)[O-])CC1 | -8% | -16% | i | ? | 0%
Cc1ccc(S(=O)(=O)Nc2nc3ccccc3nc2NCc2ccco2)cc1 | 142% | -4% | i | ? | 22µM*
COc1ccc(S(=O)(=O)N2CCOCC2)cc1NC(=O)Cc1ccccc1Cl | 5% | 3% | i | 0% | 0%
O=C(Nc1nc(-c2cccc([N+](=O)[O-])c2)cs1)C(c1ccccc1)c1ccccc1 | -25% | ? | i | 15µM* | 1%
CC(C)C(NC(=O)c1ccccc1)C(=O)NC1=NCCS1 (stereo not drawn) | 3% | -4% | i | -17% | 0%
Cc1ccc2nc(-c3ccco3)c(CC(C)(C)C)n2c1 | ? | / | 20µM* | / | ?
CCS(=O)(=O)Nc1ccc(C2=NN(C(=O)c3ccccc3)C(c3cccs3)C2)cc1 (stereo not drawn) | ? | -21% | ? | ? | 0%
Cc1ccc(N(Cc2ccccc2)C(=O)c2ccc(C)c(S(=O)(=O)N3CCOCC3)c2)cc1 | / | -18% | i | 15µM* | 1%
COc1ccc2cc(/C=C/C(=O)N3CCN(CC(=O)N4CCCCCC4)CC3)ccc2c1 | 7% | -15% | i | 21µM* | 5%
O=C1CCCN1c1ccc(S(=O)(=O)NCCOc2ccccc2)cc1 | -18% | -11% | i | 13µM* | 0%
O=C(CNc1cccc(S(=O)(=O)N2CCOCC2)c1)Nc1cccc(Br)c1 | -16% | 0% | i | ? | 2%
CSc1nc2sc3c(c2c(=O)n1-c1ccccc1C)CCCC3 | -11% | 0% | i | / | 2%
CCCN(CCC)c1ccc(/C=N/NC(=O)CN2CCOCC2)cc1 | -13% | -4% | i | -1% | 0%
COc1ccc(NC(=O)Cc2ccc(Cl)c(Cl)c2)cn1 | / | 6% | i | 0% | 0%
N#Cc1nc(NCC(F)F)c2ncn(-c3cccc(Cl)c3)c2n1 | / | ? | / | 21µM* | /
CCn1cc(-c2cc(C(=O)O)c3ccccc3n2)c(C)n1 | -2% | -3% | i | ? | 0%
O=C(Nc1ccc2c(c1)OCO2)N1CCN(Cc2ccco2)CC1 | ? | 6% | i | 16µM* | 0%
O=C(N/N=C/c1ccc([N+](=O)[O-])s1)c1ccccc1 | ? | ? | i | 23µM* | -2%
CCc1ccc(S(=O)(=O)/N=C2\C=C(NS(=O)(=O)c3ccccc3)C(=O)c3ccccc32)cc1 | -21% | -16% | ? | ? | -1%
C[C@@]12CCC(=O)C[C@@H]1CC(=O)[C@H]1[C@H]3CCC[C@]3(C)C(=O)C[C@@H]12 (tested in a mixture with another compound) | / | / | i | / | /
CO[C@H]1C[C@H](O[C@H]2[C@H](C)O[C@@H](O[C@@H]3/C(C)=C/C[C@@H]4C[C@@H](C[C@]5(C=C[C@H](C)[C@@H](C6CCCCC6)O5)O4)OC(=O)[C@@H]4C=C(C)[C@@H](O)[C@H]5OC/C(=C\C=C\[C@@H]3C)[C@]54O)C[C@@H]2OC)O[C@@H](C)[C@@H]1O | / | / | 3.2µM* | / | /
CCOc1ccccc1OCC(=O)Nc1cccc(S(=O)(=O)N2CCCCCC2)c1 | -15% | 3% | i | 4% | 4%
Cc1nc(-c2cc(-c3ccc(Cl)cc3)no2)cs1 | 51% | -1% | i | ? | -2%
CC(C)CN1CCN(C(=O)COC(=O)c2ccc(S(C)(=O)=O)c([N+](=O)[O-])c2)CC1 | -27% | / | 32µM* | / | -1%
COc1ccc(N2CCN(C(=O)c3ccc(CNS(=O)(=O)c4ccc(C)cc4)cc3)CC2)cc1 | -17% | -11% | i | -9% | 0%
SMILES | ATXN2 expr inh | A549 tox | ATXN viability | Nrf2 inh | Nrf2 ARE act
CCCC[n+]1ccn(C2=C([O-])c3ccccc3C(=O)/C2=N\S(=O)(=O)c2ccccc2)c1 | ? | ? | ? | 20µM* | -2%
CC(=O)Nc1nn(C)c2nc(C)cc(C)c12 | 11% | 3% | i | 8% | -1%
COc1cc2nc(C3CCC3)nc(N3CCN(c4ccccn4)CC3)c2cc1OC | -15% | ? | i | 26µM* | 1%
O=C(CSC1=Nc2ccccc2C2=NC(CCC(=O)NC3CCCCC3)C(=O)N12)Nc1cccc(C(F)(F)F)c1 (stereo not drawn) | -3% | ? | i | 12µM* | 1%
CC1Sc2ccc(S(=O)(=O)N3CCC(C(=O)NCCc4ccccc4)CC3)cc2NC1=O (stereo not drawn) | 1% | 0% | i | -28% | 2%
C(=N\Nc1ccc2nncn2n1)/c1ccco1 | 15% | -8% | i | 3% | 10µM*
Cc1cccc(C)c1NC(=O)Cn1nc(C)c2sc3ccccc3c2c1=O | 4% | 4% | i | 21µM* | 0%
COc1ccc(CCNC(=O)c2ccc(CS(=O)(=O)c3ccc(C)cc3)o2)cc1OC | -32% | 8% | i | 21µM* | -1%
Cc1c(Cc2ccccc2)c(=O)oc2c(C)c(OCC(=O)N[C@@H](Cc3ccccc3)C(=O)O)ccc12 | 6% | 0% | i | 4% | 0%
COc1cccc(CNS(=O)(=O)c2ccc3c(c2)CCN3C(=O)C2CCC2)c1 | -13% | 1% | i | -21% | 4%
O=C(CN1C(=O)COc2ccc(S(=O)(=O)N3CCCCCC3)cc21)Nc1cccc(Cl)c1 | / | 18µM* | / | ? | 0%
CCOC(=O)C1CCN(C(=O)c2ccc(SC)cc2OC)CC1 | -31% | -5% | i | 4% | 0%
Cc1ccccc1OCCOC(=O)c1cc(S(=O)(=O)N2CCCCC2)ccc1N1CCOCC1 | -11% | -6% | ? | 16µM* | 0%
CCCCOc1cccc(C(=O)Nc2cccc3ccc(C)nc23)c1 | -7% | 4% | i | 8% | 6%
O=S(=O)(c1ccc(-c2csc(-c3cccnc3)n2)cc1)N1CCCC1 | -31% | -10% | i | ? | 2%
Cc1ncc(CO)c(/C=N/NC(=O)c2cc3c(s2)CCCC3)c1O | / | -8% | i | 23µM* | -1%
Cc1ccc(-c2cc(C(=O)N/N=C/c3ccc([N+](=O)[O-])o3)c3ccccc3n2)o1 | -26% | ? | i | 21µM* | 2%
Cc1ccc(SCC(=O)NC(C)c2ccccc2)cc1 (stereo not drawn) | 19% | 6% | i | 25% | 3%
CCCSC(=S)c1c(C)[nH]n(-c2ccccc2)c1=O | 25µM* | -14% | / | ? | 0%
NS(=O)(=O)c1cccc(NC(=O)COC(=O)CCSc2ccccc2)c1 | -29% | 3% | i | -7% | -2%
COc1cccc(N2CCN(C(=O)C3CCCN(S(=O)(=O)c4ccc(Br)s4)C3)CC2)c1 (stereo not drawn) | -21% | -5% | ? | 16µM* | 5%
Cc1cc(S(=O)(=O)N(Cc2ccc(C(C)(C)C)cc2)Cc2cccs2)ccc1-n1cnnn1 | -3% | 2% | i | ? | -1%
CCOC(=O)c1c(C)[nH]c(C2=NNC(=NC3CC3)SC2)c1C | 11µM* | 12% | i | ? | 4%
CCCCCCn1c(N2CCN(c3ccccc3)CC2)nc2c1c(=O)n(C)c(=O)n2C | -25% | ? | ? | 23µM* | -1%

Bioassay records from PubChem BioAssay.
